Assay results published in PubChem BioAssay (EPA / NIEHS).
Activity calls are given as the source filed them. How the source made its calls: active means hit-call score of the fitted dose curve at least 0.9, where 1 is the maximum; inactive means score below 0.9.

assay: ATG_FoxO_CIS: Attagene CIS-FACTORIAL HepG2 Assay for human Forkhead box O (FoxO) (AID 2282943); conditions: HepG2 Attagene cis-reporter, FoxO element, mRNA; actives raise or lower the signal
Procedure, shortened: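 HepG2 cells transiently transfected with cis-element-driven reporter units report endogenous FoxO activity. After 24 h chemical exposure, reporter mRNA quantified by RT-PCR, fluorescent labeling, HpaI digestion and capillary electrophoresis; bidirectional fit versus DMSO.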

SMILES | outcome | AC50
NNC(=O)OCc1ccccc1 | inactive | –
CC(CO)c1ccccc1 (centres undefined) | inactive | –
CCCCCC1CCC(=O)O1 (centres undefined) | inactive | –
c1ccc2scnc2c1 | inactive | –
C=C1CC/C=C(\C)CC[C@@H]2[C@@H]1CC2(C)C | inactive | –
CC/C=C\CCOC(C)OCC (centres undefined) | inactive | –
C=C(C)C(N)=O | inactive | –
CC1=CC[C@@H]2C[C@H]1C2(C)C | inactive | –
CCCCCCCCOC(=O)c1ccc(O)cc1 | inactive | –
CC(C)(C)c1ccc(S)cc1 | inactive | –
CCOC(=O)C(=O)OCC | inactive | –
C1CCCNCC1 | inactive | –
CCCCCCC(C)O (centres undefined) | inactive | –
CC1(C)CC(N)CC(C)(CN)C1 (centres undefined) | inactive | –
CN1CCc2cccc3c2[C@H]1Cc1ccc(O)c(O)c1-3 | inactive | –
CCCCOCCOCCO | inactive | –
CCn1cc(C(=O)O)c(=O)c2ccc(C)nc21 | inactive | –
C=CC(=O)OCC(CO)(COC(=O)C=C)COC(=O)C=C | – | 13.4 µM (active)
CC/C=C\CCOC(=O)C(C)C | inactive | –
Nc1ccn([C@H]2CC[C@@H](CO)O2)c(=O)n1 | inactive | –
CC(=O)OCC=C(C)CCC=C(C)CCC=C(C)C | – | 128 µM (active)
NC(N)=S | inactive | –
CC(=O)C1C(=O)C=C(C)OC1=O (centres undefined) | inactive | –
CC(C)CCOC(=O)CC(C)C | inactive | –
CC(C)=CC(=O)O | inactive | –
CCCCCc1cccc(=O)o1 | inactive | –
CCO[Si](CCC#N)(OCC)OCC | inactive | –
CC(C)COC(=O)c1ccccc1O | inactive | –
O=C(C=Cc1ccccc1)OCCCc1ccccc1 | inactive | –
O=C1CCC(=O)N1 | inactive | –

assay: ATG_GATA_CIS: Attagene CIS-FACTORIAL HepG2 Assay for human GATA Binding Protein (AID 2282944); conditions: HepG2 GATA cis-element reporter, Attagene multiplex mRNA; actives raise or lower the signal
Procedure, shortened: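 After transfecting HepG2 cells with multiple cis-regulated reporter units, chemicals are dosed for 24 h; isolated RNA undergoes RT-PCR and fluorescent labeling before capillary electrophoresis, with activity expressed against DMSO.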

SMILES | outcome | AC50
C1=COCCC1 | inactive | –
NC(=O)c1cccnc1 | inactive | –
COC(=O)c1cccc(C(=O)OC)c1 | inactive | –
CC(C)(O)CCc1ccccc1 | inactive | –
NNC(=O)OCc1ccccc1 | inactive | –
CC(CO)c1ccccc1 (centres undefined) | inactive | –
CCCCCC1CCC(=O)O1 (centres undefined) | inactive | –
c1ccc2scnc2c1 | inactive | –
C=C1CC/C=C(\C)CC[C@@H]2[C@@H]1CC2(C)C | inactive | –
CC/C=C\CCOC(C)OCC (centres undefined) | inactive | –
C=C(C)C(N)=O | inactive | –
CC1=CC[C@@H]2C[C@H]1C2(C)C | inactive | –
CCCCCCCCOC(=O)c1ccc(O)cc1 | inactive | –
CC(C)(C)c1ccc(S)cc1 | inactive | –
CCOC(=O)C(=O)OCC | inactive | –
C1CCCNCC1 | inactive | –
CCCCCCC(C)O (centres undefined) | inactive | –

SMILES | outcome | AC50
CC1(C)CC(N)CC(C)(CN)C1 (centres undefined) | inactive | –
CN1CCc2cccc3c2[C@H]1Cc1ccc(O)c(O)c1-3 | inactive | –
CCCCOCCOCCO | inactive | –
CCn1cc(C(=O)O)c(=O)c2ccc(C)nc21 | inactive | –
C=CC(=O)OCC(CO)(COC(=O)C=C)COC(=O)C=C | inactive | –
CC/C=C\CCOC(=O)C(C)C | inactive | –
Nc1ccn([C@H]2CC[C@@H](CO)O2)c(=O)n1 | inactive | –
CC(=O)OCC=C(C)CCC=C(C)CCC=C(C)C | – | 167 µM (active)
NC(N)=S | inactive | –
CC(=O)C1C(=O)C=C(C)OC1=O (centres undefined) | inactive | –
CC(C)CCOC(=O)CC(C)C | inactive | –
CC(C)=CC(=O)O | inactive | –
CCCCCc1cccc(=O)o1 | inactive | –
CCO[Si](CCC#N)(OCC)OCC | inactive | –
CC(C)COC(=O)c1ccccc1O | inactive | –
O=C(C=Cc1ccccc1)OCCCc1ccccc1 | inactive | –
O=C1CCC(=O)N1 | inactive | –
